Screens (PubChem BioAssay)
FBW7 activator = human FBW7 E3 ligase activation, primary screen. Q969H0. AlphaScreen FBW7–phospho-cyclin E peptide binding, activator screen. normalized activity (activation), % at 26.1 µM. hit rate 0.13% among 650,000. AID 1259310; in the data active means normalized activity above about 1.9%;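 further: purified mutant Fbw7 with reduced substrate affinity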
GPR151 ag = activates the human receptor GPR151 | activation, % at 11.2 µM | hit rate 1% among 650,000 | PathHunter beta-arrestin GPR151 cells, luminescence; in the data active means activation above about 4.9%;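 further: 0% = median of compound wells and 100% = cells with positive control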
Target sequence (Q8TDV0 whole entry, looked up): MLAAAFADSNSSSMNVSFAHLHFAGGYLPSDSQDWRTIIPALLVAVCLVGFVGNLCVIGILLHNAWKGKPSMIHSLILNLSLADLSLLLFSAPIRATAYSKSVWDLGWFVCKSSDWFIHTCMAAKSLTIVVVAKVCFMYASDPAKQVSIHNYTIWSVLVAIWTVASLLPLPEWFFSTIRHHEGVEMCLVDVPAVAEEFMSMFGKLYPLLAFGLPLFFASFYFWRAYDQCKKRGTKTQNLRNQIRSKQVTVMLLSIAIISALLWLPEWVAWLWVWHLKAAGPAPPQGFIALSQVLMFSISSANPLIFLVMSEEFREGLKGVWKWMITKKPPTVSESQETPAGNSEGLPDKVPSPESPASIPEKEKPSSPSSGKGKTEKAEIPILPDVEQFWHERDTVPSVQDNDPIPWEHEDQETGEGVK
TEAD-YAP inh = TEAD-YAP interaction inhibition; HEK-TIYL cells, TEAD-Gal4/YAP UAS-luciferase luminescence; inhibition, % at 9.12 µM; hit rate 1.4% among 640,000; AID 1259422; in the data active means inhibition above about 32%;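 further: 0% = median of test compound wells and 100% = reference inhibitor wells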
MITF inh = blocks human microphthalmia-associated transcription factor; AlphaScreen MITF homodimerization, bead proximity signal; inhibition, % at 2.6 µM; AID 1259374; hit rate 0.91% among 650,000; O75030; in the data active means inhibition above about 50%;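 further: 0% = vehicle wells with protein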
GPR151 confirm = confirmation of human GPR151 activators | shares compounds with GPR151 ag | GPR151 PathHunter beta-arrestin cells, luminescence, 90 min; % of EA-reagent control over plate median | activation, % at 11.2 µM | 6,700 tested, under 10 active;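 active means mean percent activation across replicates above the confirmation screen cutoff of 4.91%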
GPR119 counter = counter-screen for GPR151 activators: effect on human GPR119; shares compounds with GPR151 ag; GPR119 PathHunter beta-arrestin cells, luminescence, 90 min; 0 = compound-well median, 100 = enzyme-acceptor control; activation, % at 11.2 µM; hit rate 0.3% among 6,700;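 active means mean percent activation in the counterscreen above 29.09%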;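 further: counterscreen on off-target GPR119 to flag nonselective hits from the GPR151 activator screen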
* hit, by the source's call; . = no result given; ! = not active in a repeat. The list is not random: actives were taken first. Their share in the collection is about 3.5%.

SMILES | FBW7 activator | GPR151 ag | TEAD-YAP inh | MITF inh | GPR151 confirm | GPR119 counter
O=C(NCCCN1CCOCC1)/C(=C/c1ccc(-c2cccc(C(F)(F)F)c2)o1)NC(=O)c1ccc(Cl)cc1 | 0 | 9.4* | -5 | -4 | 2 | 24
CCOC(=O)N1CCN(c2c(NC3CCC(C)CC3)c(=O)c2=O)CC1 (centres undefined) | 0 | 5.0* | -3 | 1 | 0 | 9
CC(=O)c1ccc(NC(=O)CN2C(=O)CC(C)Sc3ccccc32)cc1 (centres undefined) | 0 | 0 | 10 | 5 | . | .
COC(=O)c1cc(C(=O)Nc2ccccc2C(=O)Nc2ccc(OC)cc2)cc([N+](=O)[O-])c1 | 0 | 1 | -23 | -14 | . | .
NNC(=O)c1cc(-c2ccc(F)cc2)nc2ccccc12 | 0 | 6.1* | 2 | 5 | 1 | 16
O=C(Cc1ccccc1)N/N=C/c1cccc2ccccc12 | 0 | 1 | 1 | 9 | . | .
CCn1c2ccccc2c2cc(CN3CCN(C(=O)c4ccc(OC)cc4)CC3)ccc21 | 0 | 1 | 7 | 48 | . | .
CCCCNC(=O)C1Cc2ccccc2CN1S(=O)(=O)c1cccs1 (centres undefined) | 0 | 5.7* | 11 | -1 | 0 | -5
Nc1ncnc(Nc2ccc(Nc3ccccc3)cc2)c1[N+](=O)[O-] | 0 | 8.7* | 7 | 23 | -2 | -1
Cc1c(-c2ccc(F)cc2)[n+](=O)c2c(n1[O-])CCCC2 | 0 | 0 | 11 | 5 | . | .
COc1c(C)cccc1C(=O)Nc1cccc(-c2nc3ncccc3o2)c1 | 0 | 7.4* | -10 | -4 | 0 | 5
COC(=O)c1ccc(NC(=S)NCCO)cc1 | 0 | 6.3* | -3 | 13 | 1 | 3
Clc1ccccc1C(c1ccccc1)(c1ccccc1)n1ccnc1 | 0 | 6.9*! | 0 | -14 | 2 | -12
COC(=O)c1ccc2c(=O)n(Cc3ccc(C(=O)NC4CCCCCC4)cc3)c(=S)[nH]c2c1 | 0 | 6.0* | -7 | -10 | -2 | -21
CSCCC(=O)N1CCCC(C(=O)Nc2ccc(-c3cccc(F)c3)cc2)C1 (centres undefined) | 0 | 2 | -7 | 5 | . | .
COc1cccc(CC2(C3CCN(Cc4nc[nH]c4C)CC3)NC(=O)N(C)C2=O)c1 (centres undefined) | 0 | 0 | 7 | 9 | . | .
CCOc1ccc2ccccc2c1C(=O)Nc1sc(C)c(C)c1C(N)=O | 0 | 0 | 5 | 6 | . | .
CCCOc1ccc(C(=O)Nc2nc3ccccc3s2)cc1 | 0 | -3 | 6 | -10 | . | .
CON(C)C(=O)c1ccc2c(c1)CC(c1nc3ccc(-c4ccnc(N)n4)cc3[nH]1)CO2 (centres undefined) | 0 | -1 | 11 | 25 | . | .
CN(C)CCOCCOc1cccc(Oc2ccccc2)c1 | 0 | 2 | -9 | 51 | . | .
COc1ccccc1Oc1ccc(N2C(=O)c3cccc([N+](=O)[O-])c3C2=O)cc1 | 0 | 8.4* | -8 | -2 | 0 | -6
Cc1nnc(SCC(=O)Nc2nc(-c3ccc(Cl)cc3)ns2)s1 | 0 | 5.2* | -9 | 0 | -1 | -6
Cc1ccc(S(=O)(=O)NCCCOC(C)C)cc1 | 0 | 5.0* | 11 | 3 | 0 | -1
COc1cc(C2c3cccn3CCN2C(=S)Nc2ccc(F)cc2)cc(OC)c1OC (centres undefined) | 0 | 2 | 3 | -29 | . | .
CCOC(=O)CCc1c(C)nc2nc(CNC(=O)c3ccccc3)nn2c1C | 0 | 5.2* | 0 | -7 | 0 | -2
SMILES | FBW7 activator | GPR151 ag | TEAD-YAP inh | MITF inh | GPR151 confirm | GPR119 counter
O=C(O)CN1C(=O)c2cccc3c(Cl)cc(Cl)c1c23 | 0 | 6.1* | 0 | -1 | 0 | 2
N#CC1(C#N)[C@H](c2ccc(Br)cc2)[C@@H](C(=O)C23CC4CC(CC(C4)C2)C3)N2c3ccccc3C=C[C@@H]21 | 0 | 1 | 15 | -5 | . | .
COc1nn(C)cc1C(=O)NCC(=O)Nc1ccc2c(c1)Cc1ccccc1-2 | 0 | 9.5* | 4 | 8 | 1 | 9
CC(CN(C)C)CN1c2ccccc2Sc2ccccc21 (centres undefined) | 0 | 1 | 8 | 5 | . | .
CN(C)c1nc(Nc2ccc(F)cc2)c2cnn(C)c2n1 | 0 | 2 | -3 | 2 | . | .
CCCCCSCc1ccc2oc(C(=O)O)cc2c1 | 0 | -1 | -3 | -5 | . | .
COc1cccc(-c2nc(SCC(=O)O)c3c(=O)n(C)c(=O)n(C)c3n2)c1 | 0 | 12* | 7 | 18 | 0 | 1
COc1ccc(CCC(=O)Nc2nc3c(s2)C(=O)CC(C)(C)C3)cc1 | 0 | 6.5* | 14 | -7 | 0 | -7
COc1ccc(/C=C2\SC(N)=NC2=O)cc1OC | 0 | 9.1* | -2 | 19 | 0 | 10
CCC(C)c1ccccc1NS(=O)(=O)Cc1ccccc1 (centres undefined) | 0 | 5.8* | 5 | -2 | 0 | -8
CCSc1nnc(NC(=O)COc2ccc(Cl)cc2Cl)s1 | 0 | 7.2* | 3 | -8 | 1 | 4
COCCN1CCCc2ccc(NS(=O)(=O)c3cc(C)ccc3C)cc21 | 0 | 5.2* | 15 | -1 | 0 | 3
COCCOC(=O)c1c(C)n(C)c2ccc(OC(=O)c3ccc(OC)c(OC)c3)cc12 | 0 | 0 | -6 | -8 | . | .
COc1ccc(C(=O)NCCS(=O)(=O)NCCCOC(C)C)cc1 | 0 | 5.2* | -2 | 3 | -2 | -15
Cc1cccc(N2C(N)=C(C#N)C(c3ccc(Br)s3)C3=C2CC(C)(C)CC3=O)c1 (centres undefined) | 0 | -2 | -12 | 17 | . | .
Cc1csc(NC(=O)CSCC(=O)Nc2ccccc2)n1 | 0 | 6.9* | -8 | -9 | 1 | 6
CC(=O)c1ccc(N2CCN(C(=O)Nc3cccc(F)c3)CC2)cc1 | 0 | 11* | -10 | -12 | 0 | -3
CC(C)NC(=O)c1cccc(NC(=O)Nc2ccc(-c3cn[nH]c3)cc2OCCN(C)C)c1 | 0 | 5.3* | -2 | -38 | 1 | -3
Cc1ccc(CC(=O)Nc2ccc(I)cc2)cc1 | 0 | 1 | -21 | -7 | . | .
COc1cc(-c2c(C#N)c(N)nc3sc(C#N)c(N)c23)cc(OC)c1OC | 0 | 11* | -14 | 1 | 0 | 3
O=C(Cc1ccc2c(c1)OCO2)N1CCC(O)(c2cccc(F)c2)CC1 | 0 | 6.8* | -6 | 6 | -1 | -2
OCCCCNCc1c(F)cccc1Cl | 0 | -1 | 4 | -9 | . | .
NC(CC(=O)O)c1ccc(F)cc1 (centres undefined) | 0 | -1 | -1 | -3 | . | .
O=C(CN(CC1CCCO1)C(=O)CCC(=O)Nc1nccs1)NCc1ccccc1 (centres undefined) | 0 | 9.4* | 2 | 0 | 1 | 4
